Assay outcomes as filed in PubChem BioAssay.
Mtb UGM inh – inhibitors of M. tuberculosis UDP-galactopyranose mutase; purified UGM, fluorescence polarization probe displacement; hit rate 0.06% among 320,000; AID 504406; P9WIQ1; inhibition, % at 10 µM; in the data active = inhibition above about 10%, passing the limit was not always enough
Target sequence (P9WIQ1 whole entry, looked up): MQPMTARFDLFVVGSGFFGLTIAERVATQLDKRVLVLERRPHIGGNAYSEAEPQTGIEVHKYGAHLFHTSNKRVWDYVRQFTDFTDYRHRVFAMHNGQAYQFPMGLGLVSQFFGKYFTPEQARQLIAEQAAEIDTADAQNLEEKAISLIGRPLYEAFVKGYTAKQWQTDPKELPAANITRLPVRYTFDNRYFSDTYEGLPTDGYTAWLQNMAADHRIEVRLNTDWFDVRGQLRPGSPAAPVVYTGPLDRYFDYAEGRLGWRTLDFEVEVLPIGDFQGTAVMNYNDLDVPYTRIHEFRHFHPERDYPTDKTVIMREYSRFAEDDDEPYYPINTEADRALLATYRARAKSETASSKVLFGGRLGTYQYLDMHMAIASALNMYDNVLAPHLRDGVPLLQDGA
GDH-TPI counter – inhibits GDH-TPI coupling enzymes, artifact for Mtb FBA screen; GDH-TPI coupled enzyme counterscreen, NADH absorbance; inhibition, % at 4.8 µM; hit rate 1.2% among 360,000; AID 588335; in the data active = inhibition above about 30%;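 note: 0% = DMSO wells and 100% = wells lacking the enzyme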
Mtb FBA inh – Mtb fructose-bisphosphate aldolase inhibition; P9WQA3; purified M. tuberculosis FBA, fluorescence read-out; inhibition, % at 1 µM; hit rate 2.3% among 360,000; AID 588726; in the data active = inhibition above about 27%;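 note: 0% = vehicle and 100% = reference inhibitor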
Rv3671c inh – inhibits the M. tuberculosis serine protease Rv3671c | P9WHR9 | inhibition, % at 5.96 µM | hit rate 0.048% among 320,000 | AID 2606; in the data active = inhibition above about 38%;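 note: extracellular domain of Rv3671c used as enzyme; 0% = enzyme with DMSO and 100% = no enzyme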
PriA SSB inh – blocks PriA binding to SSB C-terminal tail; inhibition, % at 33 µM; AlphaScreen SSBct-PriA binding, biotinylated peptide; hit rate 0.6% among 430,000; in the data active = inhibition mostly above about 37%, no sharp cut-off; inactive = mostly below about 20%;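 note: plate controls were negative control peptide for no effect and reference peptide for full effect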
Mtb betalactam – beta-lactam sensitization of Mtb H37Rv. M. tuberculosis H37Rv growth with meropenem, percent inhibition. inhibition, % at 25 µM. hit rate 0.27% among 330,000; call rule not given here;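 note: growth measured after seven days incubation then overnight dye step; 0% = bacteria only wells and 100% = bacteria with antibiotic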
An asterisk follows results filed as active. Compounds with a hit are over-represented: about 3.2% of the library has one in this group of screens.

`CCOC(=O)C(C)Sc1ccc(NC(=O)c2ccco2)nn1` (stereo not given) gave PriA SSB inh -11.
CCOc1cc(/C=N/N=C(/N)c2nonc2N)cc(Br)c1OCc1ccc(Cl)cc1 was read as Mtb UGM inh -1, GDH-TPI counter 32*, Mtb FBA inh 1, Rv3671c inh -31 and Mtb betalactam -3.
For CCOC(=O)Cc1csc(NC(=O)c2cc(C)c(C)s2)n1 the results were Mtb UGM inh -1, GDH-TPI counter 15, Mtb FBA inh 7, Rv3671c inh -6, PriA SSB inh -1 and Mtb betalactam 4.
For CCCC(=O)Nc1[nH]c(=S)c(C#N)c(-c2ccc(OC(=O)CCC)cc2)c1C#N the results were PriA SSB inh 97*.
`Cc1cc(C=NNC(=O)c2cccs2)c(C)n1-c1ccc2ncccc2c1` gave PriA SSB inh 30.
Screening COc1cc(C=NNC(=O)c2c(C)nc3ccc(Cl)cn23)cc(OC)c1OC returned PriA SSB inh -4.
For NC(=O)N/N=C1/CCCC1c1ccccn1 (stereo not given) the results were PriA SSB inh 67*.
For CCCC1=[N+](CC)CCn2c(C)ccc21 the results were Mtb UGM inh -1, GDH-TPI counter 31, Mtb FBA inh -1, Rv3671c inh 0, PriA SSB inh -20 and Mtb betalactam -4.
Screening O=[N+]([O-])c1ccccc1S(=O)(=O)N1CCc2ccccc21 returned PriA SSB inh 39*.
Screening N#Cc1cccc2c1-c1ccccc1C2=NNC(N)=O returned PriA SSB inh 2.
Screening O=C(NCCN1CCN(C(=O)c2cc3ccccc3oc2=O)CC1)c1cc2ccccc2oc1=O returned Mtb UGM inh 4, GDH-TPI counter 23, Mtb FBA inh 2, Rv3671c inh 6, PriA SSB inh 94* and Mtb betalactam -14.
For Cc1cc(C)cc(OCCNS(=O)(=O)c2ccc(NC(=O)C(C)C)cc2)c1 the results were PriA SSB inh 2.
Screening CS(=O)(=O)c1cccc(-c2nnc(NC(=O)C3c4ccccc4Oc4ccccc43)o2)c1 returned PriA SSB inh 0.
For COc1ccc(NC(C)=O)cc1NC(=O)c1ccc(=O)n(Cc2ccc(F)cc2)n1 the results were PriA SSB inh -5.
For CSc1nccc(Oc2cncc(Cl)c2)n1 the results were Mtb UGM inh 2, GDH-TPI counter -4, Mtb FBA inh 0, Rv3671c inh -4, PriA SSB inh -21 and Mtb betalactam -6.
CCCCCCCCCCCCCCCCCC(=O)N/N=C/c1ccc(Sc2cccc3cccnc23)o1 was read as PriA SSB inh active.
COc1cc(/C=N/NC(=O)c2sc(N)c(C#N)c2C)cc(Br)c1O was read as Mtb UGM inh 0, GDH-TPI counter 38*, Mtb FBA inh 0, Rv3671c inh -36 and Mtb betalactam 6.
O=C1NC2(C=Cc3c(ccc4ccccc34)O2)Oc2ccccc21 (stereo not given) was read as Mtb UGM inh -5, GDH-TPI counter 8, Mtb FBA inh 152*, Rv3671c inh 3, PriA SSB inh -14 and Mtb betalactam -1.
`CCCCCOc1ccc(NC(=O)CSc2cccc3cccnc23)cc1` gave Mtb UGM inh -4, GDH-TPI counter -2, Mtb FBA inh 2, Rv3671c inh -6, PriA SSB inh 79* and Mtb betalactam 96.
`C=C1CC[C@@]2(O)[C@H]3Cc4ccc(O)c5c4[C@@]2(CCN3CC2CC2)[C@H]1O5` gave Mtb UGM inh 2, GDH-TPI counter -9, Mtb FBA inh 1, Rv3671c inh -2, PriA SSB inh 41* and Mtb betalactam -5.
For CCN(CC)Cc1c(O)ccc2c(-c3ccccc3)cc(=O)oc12 the results were Mtb UGM inh 3, GDH-TPI counter 18, Mtb FBA inh 7, Rv3671c inh 3, PriA SSB inh -11 and Mtb betalactam 3.
`Cc1cc(C)cc(OCC(=O)N2N=C(C(F)(F)F)CC2(O)C(C)(C)C)c1` (stereo not given) gave Mtb UGM inh -3, GDH-TPI counter 7, Mtb FBA inh 1, Rv3671c inh 2, PriA SSB inh 49* and Mtb betalactam -9.
COc1ccc(/C=N/NC(=O)c2cc(-c3ccccc3OC)nc3ccccc23)cc1COC(C)=O was read as Mtb UGM inh 1, GDH-TPI counter 11, Mtb FBA inh -1, Rv3671c inh -25 and Mtb betalactam -11.
